Source: PubChem BioAssay AID1236 (Emory University Molecular Libraries Screening Center, 2008)
The whole screen tested about 220,000 compounds, of which about 800 (0.36%) were called active.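 Rule for the calls: active = inhibition above about 50% (limit read from the data); inactive = the rest.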 This excerpt belongs to a sample that is enriched for actives.

These molecules were tested on calpain II (m-calpain), Sus scrofa (assay: inhibitors of pig calpain II, primary screen, biochemical, fluorogenic peptide substrate, 1536-well (AID 1236)). Conditions: purified calpain II, 30 min, at 16 µM, hits give high values.

SMILES | inhibition
Cc1nc(NC2=NC(C(=O)Nc3ccc(Cl)cc3)CC(=O)N2)nc2ccccc12 (stereo not drawn) | 6.9% (inactive)
Cn1c(N)c(C(=O)COC(=O)C23CC4CC(CC(C4)C2)C3)c(=O)n(C)c1=O | 79.2% (active)
O=c1cc(CSc2ccc(Cl)cc2)nc(N2CCOCC2)[nH]1 | -33.8% (inactive)
Cc1ccc(NN=C2C(=O)OC(C)(C)OC2=O)c(C)c1 | 6.22% (inactive)
COc1ccc(CN2CCN(Cc3cn(C)nc3-c3ccccc3)CC2CCO)c(C)c1C (stereo not drawn) | -24.9% (inactive)
CC(C)NC(=S)NN=C1CCCCCCCCCCC1 | 54.9% (active)
CCN(CCCNC(=O)CCn1c(=O)[nH]c2ccsc2c1=O)c1ccccc1 | 64.7% (active)
Clc1ccc(-c2nnc(SCc3nc4ccccc4s3)o2)cc1 | 8.94% (inactive)
Nc1cc(C(F)(F)F)ccc1N1CCOCC1 | -2.56% (inactive)
CCC(C(=O)OCC(=O)Nc1c(Cl)cc(Cl)cc1Cl)c1ccccc1 (stereo not drawn) | 11.9% (inactive)
CCOC(=O)c1cc2c(=O)n3ccccc3nc2n(CC(C)C)c1=NC(=O)c1c(-c2c(F)cccc2Cl)noc1C | -60.6% (inactive)
CC(=NCc1ccco1)c1c(C(F)(F)F)[nH]n(-c2nc3ccccc3s2)c1=O | -91.3% (inactive)
CCN(CC)CCNC(=O)CCCCCn1c(=O)[nH]c2cc(C(=O)OC)ccc2c1=O | -103% (inactive)
COC(=O)Cn1c(O)c(N=NC(=O)OC)c2ccccc21 | -10.4% (inactive)
Nc1ccc(Cl)c(S(=O)(=O)Nc2ccccc2Cl)c1 | -15% (inactive)
COc1cc(C(=O)NCc2ccc3c(c2)cc(C)n3C)cc(OC)c1OC | 65% (active)
CCc1nnc(NC(=O)CCCSc2nc3ccccc3[nH]2)s1 | 2.67% (inactive)
CC(=O)N1C(C)c2ccccc2C(C)(C)CC12CCCCC2 (stereo not drawn) | 10.1% (inactive)
NC(N)=N/N=C/c1ccc(Cl)c([N+](=O)[O-])c1 | -20% (inactive)
Cc1ccc2nc(-c3ccccc3)cc(C(=O)O)c2c1 | -19.3% (inactive)
CCc1ccc(OCC(=O)OCC(=O)c2c(N)n(C)c(=O)n(C)c2=O)cc1 | 4.26% (inactive)
CCOC(=O)c1ccc2c(c1)nc(C)n2CC | 14.2% (inactive)
CC(C)Cc1nnc(NC(=O)CCC(=O)Nc2ccc3cn[nH]c3c2)s1 | -10.5% (inactive)
Cc1cccc(NC(=S)N(CCN(C)C)C(C)c2ccco2)c1 (stereo not drawn) | -1.81% (inactive)
CCOc1cc(/C=N/NC(=O)OC)ccc1OCCSc1ccc(Cl)cc1 | -7.99% (inactive)
COc1cc(S(=O)(=O)N(Cc2cccs2)C2CC2)ccc1-n1cnnn1 | 26% (inactive)
CS(=O)(=O)c1ccc2nc(NC(=O)c3ccc(Cl)nc3)sc2c1 | 8.84% (inactive)
O=C1CCN(C(=O)Nc2ccccc2)N1 | 9.94% (inactive)
